Screening results from PubChem.
DAX1 inh-1: DAX1 (NR0B1) inhibitors on StAR promoter, primary screen, cell-based, luminescence, SF-1 (NR5A1), full-length DAX-1 | HEK293T StAR-luciferase reporter, SF-1/DAX-1 repression relief | inhibition, % at 6.8 µM | actives 1.1% (n = 370,000);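 active = inhibition above the mean over all tested compounds plus 3 SD, cut at about 3.6% in these data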;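 note: 0% = DAX-1 cells with DMSO and 100% = cells lacking DAX-1 with DMSO; higher inhibition means more luminescence from relief of DAX-1 repression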
ssDAF12 agonist: S. stercoralis DAF-12 nuclear receptor activators, primary screen, cell-based, luminescence, HEK293, GRIP1 co-expression, lit1-tk-luc; Nuclear hormone receptor DAF-12 (Strongyloides stercoralis); HEK293 ssDAF-12/GRIP1 lit1-tk-luc reporter; % of 3 µM dafachronic acid response; activation, % at 6.8 µM; actives 1% (n = 370,000);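 active = activation above the mean over all tested compounds plus 3 SD, cut at about 0.9% in these data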;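 note: 0% = DMSO-only wells and 100% = 3 µM delta7-dafachronic acid wells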
DAX1 inh-2: DAX1 (NR0B1) inhibitors, primary screen, cell-based, HEK293, Gal4-DAX1, luciferase luminescence | actives 0.99% (n = 340,000) | HEK293 Gal4-DAX1 luciferase reporter | inhibition, % at 6.75 µM | Nuclear receptor subfamily 0 group B member 1 (Homo sapiens), P51843 | AID 504766, 2011;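 active = inhibition above the mean over all tested compounds plus 3 SD, cut at about 4.2% in these data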;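 note: 0% = DAX1-transfected cells with DMSO and 100% = empty-vector control cells with DMSO; inhibition shows as a rise in luminescence from relieved DAX1 repression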
Target sequence (P51843 207-470 limits assumed): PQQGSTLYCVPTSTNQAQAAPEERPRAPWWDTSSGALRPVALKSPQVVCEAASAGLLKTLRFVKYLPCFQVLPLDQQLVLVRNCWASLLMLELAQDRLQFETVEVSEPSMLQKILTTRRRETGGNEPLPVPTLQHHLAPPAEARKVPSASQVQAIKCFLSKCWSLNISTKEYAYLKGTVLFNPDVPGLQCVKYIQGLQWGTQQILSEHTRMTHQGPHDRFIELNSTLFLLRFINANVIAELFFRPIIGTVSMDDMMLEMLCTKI
hgDAF-12 ag: H. glycines DAF-12 receptor agonists, primary screen, cell-based, luminescence, HEK293, GAL4 fusion, UAS-luciferase; actives 1.8% (n = 370,000); activation, % at 6.8 µM; AID 687014, 2013; HEK293 GAL4-hgDAF12 UAS-luciferase reporter, agonist luminescence; normalized to butyrate control;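 active = activation above a cutoff set at the mean of all screened compounds plus 3 SD, cut at about 10% in these data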;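 note: 0% = DMSO wells and 100% = sodium butyrate wells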
hcDAF12 agonist: H. contortus DAF-12 nuclear receptor activators, primary screen, cell-based, luminescence, HEK293, lit1-tk-luc reporter | activation, % at 6.8 µM | HEK293 hcDAF-12 lit1-tk-luc reporter; 0% DMSO, 100% Δ7-dafachronic acid | actives 1.4% (n = 370,000);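 active = activation above the mean of all tested compounds plus 3 SD, cut at about 5.5% in these data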;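 note: 100% = response to 3 µM Δ7-dafachronic acid high control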
DAX1 inh confirm: DAX1 (NR0B1) inhibitors relieving SF-1 repression, confirmation, cell-based, luminescence, HEK293T, full-length DAX-1, SF-1 activated StAR promoter | inhibition, % at 6.8 µM | HEK293T StAR-promoter luciferase reporter, SF-1/DAX-1 repression | shares compounds with DAX1 inh-1 | actives 87% (n = 2,400);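 active = inhibition above the average of every tested compound plus 3 SD, cut at about 3.8% in these data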;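 note: 0% = DAX-1 cells with DMSO and 100% = no DAX-1 control cells with DMSO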
SF1 AF2mut Luc: StAR reporter signal changes without DAX1, counter-screen for DAX1 inhibitor project, cell-based, luminescence, AF-2 mutant SF-1, transactivation; shares compounds with DAX1 inh-1; HEK293 StAR-luciferase, SF-1 AF2 mutant; inhibition, % at 6.8 µM; actives 78% (n = 2,400); AID 652136, 2013;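 active = inhibition above the mean of all tested compounds plus 3 SD, cut at about 3% in these data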;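 note: 0% = DAX-1 transfected cells with DMSO and 100% = cells without DAX-1 with DMSO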
hgDAF12 conf: H. glycines DAF-12 receptor agonists, confirmation, cell-based, luminescence, HEK293, GAL4-LBD fusion. shares compounds with hgDAF-12 ag. HEK293 GAL4-hgDAF12 luciferase reporter, agonist mode; percent of butyrate response. activation, % at 6.8 µM. actives 80% (n = 3,300);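 active = mean activation over triplicate wells above the hit cutoff derived from the earlier primary screen, cut at about 11% in these data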;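 note: 0% = DMSO low control and 100% = 2 mM sodium butyrate high control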
LXRb DAF12 ctr: LXR agonists, Gal4 luciferase reporter, confirmation, counter-screen for hgDAF-12 agonist project, cell-based, luminescence, HEK293, H. glycines campaign. shares compounds with hgDAF-12 ag. 24 h. activation, % at 6.8 µM. 3,300 tested, under 10 active. AID 743051, 2013;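 active = mean activation of the triplicate above a set limit carried over from the primary screen, none filed active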
Active calls of the source: *; / = not tested or not shown. Sampled rows, rich in hits. Any-hit rate of the full collection: about 4.1%.

SMILES	DAX1 inh-1	ssDAF12 agonist	DAX1 inh-2	hgDAF-12 ag	hcDAF12 agonist	DAX1 inh confirm	SF1 AF2mut Luc	hgDAF12 conf	LXRb DAF12 ctr
O=C(N/N=C/c1ccccn1)c1ccncc1	-0.1	-0.6	-1.1	3.1	2.5	/	/	/	/
O=C(Nc1ccc2c(c1)OCO2)c1cc(Cl)ccn1	6.5*	0.4	1.9	15.7*	5.4	11.7*	5.3*	17.0*	0.8
O=C(Nc1nnc(-c2cccnc2)s1)c1cnc2ccccc2c1	3.4	-0.9	/	6.7	0.3	/	/	/	/
O=C(Nc1ccc(Br)cc1)N1CCCCC1	1.3	-0.7	0.5	9.3	0.5	/	/	/	/
CCC(=O)Nc1cc2nn(-c3ccc(OC)cc3)nc2cc1C	5.1*	0.3	5.5*	15.6*	5.5	13.1*	3.3*	13.7*	1.1
NC(=O)c1cc(Cl)ccc1OCC(=O)Nc1ccc2c(c1)OCO2	12.2*	0.4	1.2	15.6*	2.5	12.3*	8.7*	14.8*	0.8
O=C(/C=C/c1ccc(Cl)cc1Cl)Nc1cccc(S(=O)(=O)NC2=NCCC2)c1	5.4*	-0.1	-0.2	18.4*	3.9	9.4*	5.0*	14.2*	0.7
O=C(Nc1nnc([C@@H]2C[C@H](O)[C@@H](CO)O2)s1)Nc1ccccc1F	7.3*	-0.3	/	15.2*	4.8	7.2*	3.4*	10.9*	0.4
COC(=O)[C@]12C[C@H](CC(=O)NCc3ccccc3)C(=O)N(Cc3cccc4ccccc34)C1=C[C@H](COCc1ccccc1)O[C@@H]2C	-0.9	0.5	/	0.8	-0.7	/	/	/	/
Nc1[nH]c2cc(C(F)(F)F)ccc2c1C(=O)NC1CCCCC1	-0.7	0.5	/	2.0	5.0	/	/	/	/
O=C(C(=O)N1CCC(CNC(=O)C2COc3ccccc3O2)CC1)c1cc2ccccc2o1 (stereo unspecified)	0.3	-1.3	/	-0.4	-1.1	/	/	/	/
CCOC(=O)c1nn(-c2ccc(C)cc2)cc1O	2.6	0.0	0.5	9.8	2.6	/	/	/	/
c1ccc2sc(N3CCCCC3)nc2c1	7.8*	-0.3	2.7	13.3*	1.6	9.7*	6.5*	15.3*	0.6
